Screening results from PubChem.
Sampled rows, rich in hits. Any-hit rate of the full collection: about 18%.
DT40 TDP1 no CPT: qHTS for Inhibitors of human tyrosyl-DNA phosphodiesterase 1 (TDP1): qHTS in cells in absence of CPT; DT40 Tdp1-/- hTDP1 cells, no CPT, ATP luminescence, 48 h; Potency, µM (doses to about 46.2 µM), for inactives: top-dose activity change, negative = growth inhibition, usual class: inhibitors; hit rate 15% among 420,000; note: potency is the fitted concentration of half-maximal effect; nearly all actives have a fitted effect of over 55% in size
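No-CPT arm: Tdp1-/-;hTDP1 DT40 cells (400/well) plus compounds, incubated ≥48 hr at 37 °C. Readout CellTiter-Glo luminescence.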
Six1-Eya2 inh: qHTS Assay for Inhibitors of the Six1/Eya2 Interaction; Homeobox protein SIX1 (Homo sapiens) + Protein phosphatase EYA2 (Homo sapiens), …; AlphaScreen GST-Six1/His-Eya2 binding, biochemical; stronger effect = lower value; activity change, % (test concentration not listed); hit rate 0.56% among 360,000; AID 651725, 2012; in the data active = activity change below about -65%; inconclusive = mostly about -30% to -63%
Target sequence (O00167 whole entry, looked up): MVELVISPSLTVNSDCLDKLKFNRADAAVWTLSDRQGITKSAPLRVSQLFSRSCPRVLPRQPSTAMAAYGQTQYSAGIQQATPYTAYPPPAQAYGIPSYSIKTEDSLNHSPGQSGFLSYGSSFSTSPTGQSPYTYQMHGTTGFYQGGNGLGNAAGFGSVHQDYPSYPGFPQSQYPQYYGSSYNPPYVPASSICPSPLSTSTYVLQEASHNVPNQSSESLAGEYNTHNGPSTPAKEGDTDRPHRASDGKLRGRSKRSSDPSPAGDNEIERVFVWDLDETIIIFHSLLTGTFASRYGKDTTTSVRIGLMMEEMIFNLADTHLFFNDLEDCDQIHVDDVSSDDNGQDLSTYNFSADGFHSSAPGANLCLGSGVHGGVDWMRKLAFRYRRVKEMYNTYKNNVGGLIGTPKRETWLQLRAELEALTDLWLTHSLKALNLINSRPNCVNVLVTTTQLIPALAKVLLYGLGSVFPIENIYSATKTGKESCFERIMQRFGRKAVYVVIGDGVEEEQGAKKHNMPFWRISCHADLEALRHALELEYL
Target sequence (Q15475 whole entry, looked up): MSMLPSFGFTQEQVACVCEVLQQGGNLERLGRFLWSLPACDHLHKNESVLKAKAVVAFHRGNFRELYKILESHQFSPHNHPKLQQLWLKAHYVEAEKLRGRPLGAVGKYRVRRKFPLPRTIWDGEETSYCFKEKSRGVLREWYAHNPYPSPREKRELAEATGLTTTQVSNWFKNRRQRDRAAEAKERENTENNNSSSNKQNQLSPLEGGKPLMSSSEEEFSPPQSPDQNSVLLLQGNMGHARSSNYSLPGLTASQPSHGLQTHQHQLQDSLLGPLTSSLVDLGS
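GST-Six1 + His-Eya2 (5X stock: 250/500 nM); Tris pH 8.0, 300 mM NaCl, 0.05% BSA, 0.02% Tween 20; GSH donor/Ni acceptor beads; 1 h 37 °C dark; AlphaScreen readout.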
DT40 TDP1 CPT: qHTS for Inhibitors of human tyrosyl-DNA phosphodiesterase 1 (TDP1): qHTS in cells in presence of CPT. chicken DT40 Tdp1-/-;hTDP1 cells + 20 nM CPT, ATP luminescence, 48 h. Potency, µM (doses to about 46.2 µM), without a hit: at the highest dose activity change, negative = growth inhibition, actives largely listed as inhibitors. hit rate 12% among 420,000. AID 686979, 2013; note: potency is the fitted concentration of half-maximal effect; nearly all actives have a fitted effect of over 55% in size
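Chicken DT40 Tdp1-/- cells stably complemented with human TDP1 were seeded at 400 cells/well in medium containing 20 nM camptothecin, exposed to pin-transferred compounds, and grown at 37 °C for at least 48 hr. Viability was read as ATP luminescence.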
CtBP-E1A blk: qHTS Assay for Inhibitors of the CtBP/E1A Interaction; AlphaScreen GST-E1A/His-CtBP binding, 1536-well; stronger effect = lower value; activity change, % (no concentration beside the values); hit rate 0.49% among 340,000; in the data active = activity change below about -65%; inconclusive = mostly about -30% to -63%
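Steps: dispense buffer (Tris pH 8.0, NaCl 300 mM, TCEP 1 mM, BSA, Tween 20); add 5X protein mix (GST-E1A, His-CtBP, 125 nM each); pin 23 nL compound; 2 h at 37 °C, dark; add 5X beads (50 ug/mL); 1 h; read.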
IL-1B inflam inh: qHTS for Inhibitors of Inflammasome Signaling: IL-1-beta AlphaLISA Primary Screen; THP-1 LPS/ATP IL-1B secretion, AlphaLISA, 16 h; stronger effect = lower value; activity change, % at 57.5 µM; hit rate 4.7% among 360,000; in the data active = activity change below about -50%; inconclusive = mostly about -30% to -49%
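Secreted IL-1B measured by AlphaLISA bead assay after 16 h compound exposure of THP-1 cells; compounds (final up to 57.5 uM) added 1 h before LPS (250 ng/mL) and ATP (1.25 mM) stimulation; lower signal means less secretion.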
TDP1 inh: qHTS Assay for Inhibitors of Tyrosyl-DNA Phosphodiesterase (TDP1); hit rate 0.28% among 350,000; recombinant TDP1, AlphaScreen DNA substrate cleavage; Tyrosyl-DNA phosphodiesterase 1 (Homo sapiens), Q9NUW8; Potency, µM (doses to about 130 µM), inactives show top-dose activity change, negative = inhibition, most hits filed as inhibitors; note: potency is the fitted concentration of half-maximal effect; nearly all actives have a fitted effect of over 40% in size
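Steps: enzyme plus compound, 15 min RT; add biotin/phosphotyrosine-FITC oligonucleotide (15 nM final), react 5 min; add donor/acceptor beads (10 ug/ml final), 10 min; read AlphaScreen. Tdp1 at 1 nM final.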
Numbers without * were called inactive; ? = inconclusive; . = not tested or not shown; [ ] = another dose, or the depositor's remark. Unless noted, calls come from the whole dose curve; as a rule, active = well fitted curve in the direction sought with a large enough effect; inconclusive = small, poorly fitted or top-dose-only effect, or another doubt; inactive = no such curve, though single readings can be large; an effect the other way counts as inactive or inconclusive. % is set by controls: 0 for no effect and ±100 for the full control effect.

SMILES | DT40 TDP1 no CPT | Six1-Eya2 inh | DT40 TDP1 CPT | CtBP-E1A blk | IL-1B inflam inh | TDP1 inh
CC(=O)OC1C[C@@]2(C)C(c3ccoc3)OC(=O)C3O[C@@]32[C@]2(C)C(OC(C)=O)CC3C(C)(C)C(OC(C)=O)CC(OC(C)=O)[C@@]3(C)C12 (some centres undefined) | -14% | . | 4% | . | . | 8%[56.1 µM]
CCCCN(C)CC(O)Cn1cc(/C=C/C(=O)c2cccs2)c2ccccc21 (centres undefined) | ? | 2 | 18µM* | 3 | -56* | 0%
Cc1cc(NCCO)nc(-n2nc(C)cc2C)n1 | -5% | -8 | 13% | -3 | 0 | 5%
Cc1nc(C)c(C(=O)Nc2ccccc2)s1 | -20% | 5 | -1% | 4 | -17 | 0%
CCN(CC)C(=O)C1=C(C)N(Cc2ccc(C(C)(C)C)cc2)C(=O)C(CC(=O)NCc2ccco2)C1 (centres undefined) | 23µM* | -4 | ? | -16 | ? | .
CCCCCNC(=O)C(c1cccc2ccccc12)n1c(=O)c(-c2cc3ccccc3[nH]2)nc2ccccc21 (centres undefined) | ? | 35 | ? | 0 | 58 | .
COc1ccc(NS(=O)(=O)c2cc(OC)ccc2OC)cc1 | ? | 9 | -20% | 8 | 21 | .
NC(=S)N=Nc1ccc(NN=C(N)N)cc1 | 1.5µM* | -1 | 1.3µM* | -21 | -23 | .
O=C(NCC1CCN(Cc2ccccc2F)CC1)Nc1ccc(F)c(Cl)c1 | ? | . | ? | . | . | -6%[12.3 µM]
COc1ccc(S(=O)(=O)N2CCN(C(=O)c3cc(-c4ccccc4OC)n[nH]3)CC2)cc1 | ? | -6 | ? | 1 | -10 | .
Cc1sc2nc(-c3cccs3)nc(N3CCCN(C)CC3)c2c1C | . | . | . | . | . | 6%
C#C[C@@]1(O)CC[C@@H]2[C@@H]3CCC4=C(CCC(=O)C4)[C@H]3CC[C@]21C | . | . | . | . | . | 10%[21 µM]
CCCN(CCC)S(=O)(=O)c1cc(Br)cc2c1N(C(=O)CC)CC2 | 10µM* | 21 | 9.2µM* | 0 | -10 | -1%
CC(c1ccccc1)N1CCn2c(nc3cc(NC(=O)NC4CCCCC4)ccc32)C1 (centres undefined) | 22µM* | -2 | 22µM* | -12 | 77 | 11%
COc1ccc(-c2noc(CCC(=O)NCCCN3CCN(c4ccc(F)cc4)CC3)n2)cc1 | 18µM* | -2 | 18µM* | 2 | 0 | 0%
Clc1nc(Cl)c2ncn(-c3ccccc3)c2n1 | 13µM* | ? | 8.2µM* | -8 | -103* | .
c1ccc(CNc2nc(-c3cccs3)nc3ccccc23)nc1 | ? | ? | ? | -7 | -77* | 5%
Cc1ccc(NC(=O)c2cnccn2)cc1S(=O)(=O)N1CCCCCC1 | 23µM* | -5 | ? | 5 | 14 | -17%
O=C(Nc1ccc(N2CCCC2)cc1)c1ccccc1F | ? | -24 | 10µM* | ? | 7 | 10%[56.1 µM]
CCOC(=O)[C@@H]1[C@H]2COc3cc(OC)ccc3[C@H]2N2C(=O)N(c3ccc(C)cc3)C(=O)[C@]12C | -52% | 1 | -33% | -2 | -7 | 1%
COc1cccc(OC)c1OCCN1CCC(C(=O)NC(c2ccccc2)c2ncccc2C)CC1 (centres undefined) | ? | -18 | ? | 1 | 0 | .
COc1ccc(-n2c(=O)c(-c3cccc(Cl)c3)nc3cncnc32)cc1 | -12% | . | -1% | . | . | .
O=C(/C(=C/c1ccccc1)n1cncn1)c1ccc(Cl)cc1Cl | ? | 0 | 6% | 2 | -100* | 6%
CCCC(C(=O)NC1CCCC1)N(CCCN1CCOCC1)C(=O)c1snc(C(N)=O)c1N (centres undefined) | -3% | 3 | -2% | 3 | -2 | -2%
CCN1C(=O)/C(=C2\SC(=S)N(CCCOC)C2=O)c2ccccc21 | -23% | 7 | -23% | -3 | -8 | 5%
SMILES | DT40 TDP1 no CPT | Six1-Eya2 inh | DT40 TDP1 CPT | CtBP-E1A blk | IL-1B inflam inh | TDP1 inh
O=C(OCc1cn([C@H]2CN(Cc3cccs3)[C@@H](c3ccccc3)C[C@@H]2O)nn1)c1ccccc1 | 21µM* | -1 | 18µM* | 0 | 21 | .
Cc1cccc(N(CC(O)CON=C2c3ccccc3-c3ccccc32)S(C)(=O)=O)c1 (centres undefined) | ? | 0 | ? | -7 | ? | 1%
O=C(NCCN1C(=O)S/C(=C\c2ccccc2Cl)C1=O)C1=COCCO1 | 6.5µM* | -3 | 7.3µM* | 4 | -2 | 1%
CC1CCN(S(=O)(=O)c2ccc3nc(-c4cccnc4)cc(C(=O)NCCCOC(C)C)c3c2)CC1 | 11% | . | 4% | . | . | 5%
CCOC(=O)C1=C(C)NC(C)=C(C(=O)OCC)C1c1ccc(C)o1 | ? | -13 | ? | -27 | -9 | 3%
O=C1c2[nH]nc(-c3ccccc3O)c2C(c2ccc(Cl)cc2)N1CCc1ccccc1 (centres undefined) | 16µM* | . | 21µM* | . | . | 9%
C1CCN2CC3CC(CN4CCCC[C@@H]34)[C@H]2C1 | ? | 24 | -24% | 26 | 19 | .
CCOc1ccc(CNC(=O)C2CCN(C(=O)N3CC(CC)Oc4ccccc43)CC2)cc1 (centres undefined) | 23µM* | . | 15µM* | . | . | -6%
Cc1cccc(NC(=O)CSc2nc(-c3cccc(C)c3)nc3c2Cc2c(CO)cnc(C)c2O3)c1 | -29% | . | ? | . | . | 0%
BrC(=C\c1ccccc1)/C=N/Nc1nc2ccccc2[nH]1 | ? | -12 | 18µM* | -3 | -29 | 1%
Cc1cc(C)c(OCCCCCn2ccnc2)c(C)c1 | 15µM* | 3 | ? | . | 28 | .
COc1ccc(-c2oc3ccc(N4CCOCC4)cc3c2C#CC2(O)CCCCC2)cc1 | 16µM* | -13 | ? | . | 11 | .
